Source: PubChem
Most compounds without a hit are left out; they make up all but 2.7% or so of the library.
GLP1R cytotox: cytotoxic in the GLP-1 receptor inverse agonist counter-screen; 0.13% of 410,000 active; AID 624418; Potency, µM (doses to about 38.3 µM), actives largely listed as inhibitors; HEK293 cAMP-luciferase reporter cells, luminescence, 24 h;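 also: loss of luciferase light is scored as toxicity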
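A 23 nL compound transfer followed 12 hours of cell culture at 37 deg C; exposure then lasted 24 hr. Luciferase assay detection reagent was dispensed and plates read for luminescence after a 12 min room-temperature wait.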
BRCA1 expr act: activators of BRCA1 expression. AID 624202. 1.1% of 380,000 active. MCF7-BRCA1-FFLuc reporter, luminescence, 48 h; response scale: scaled: vehicle 0%, 10 µM genistein 100%. Potency, µM (top dose mostly 46.1 µM), usual class: activators; also: nearly all actives have a fitted effect of over 80% in size
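48 h compound treatment of MCF7-BRCA1-FFLuc cells (phenol-red free MEM, 37 °C), then 15 min with luciferase substrate and luminescence imaging.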
GLP-1R inv ag: acts as inverse agonist at human GLP-1 receptor; P43220; Potency, µM (series often up to 38.3 µM), usual class: inhibitors; HEK293 GLP-1R CRE-luciferase, luminescence, 24 h; GLP-1R form is constitutively active; 1.6% of 410,000 active; also: nearly all actives have a fitted effect of over 55% in size
Target sequence (P43220 whole entry, looked up): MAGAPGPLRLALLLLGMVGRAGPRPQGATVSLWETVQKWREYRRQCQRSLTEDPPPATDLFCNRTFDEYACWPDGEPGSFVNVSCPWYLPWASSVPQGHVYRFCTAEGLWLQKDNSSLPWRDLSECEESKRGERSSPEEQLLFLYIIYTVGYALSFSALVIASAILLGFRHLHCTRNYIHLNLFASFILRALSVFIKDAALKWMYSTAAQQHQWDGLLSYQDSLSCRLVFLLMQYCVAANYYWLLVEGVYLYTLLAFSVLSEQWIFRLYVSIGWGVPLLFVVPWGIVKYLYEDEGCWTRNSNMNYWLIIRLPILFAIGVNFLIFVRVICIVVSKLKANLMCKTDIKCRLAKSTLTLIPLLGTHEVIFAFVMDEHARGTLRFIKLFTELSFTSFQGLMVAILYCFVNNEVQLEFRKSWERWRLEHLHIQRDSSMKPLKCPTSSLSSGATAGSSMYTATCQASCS
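Constitutively active GLP-1R drives a cAMP-responsive luciferase in stably transfected HEK293 cells; test compounds are added after overnight (12 h) attachment and left 24 hr, and signal loss in luminescence marks inhibition.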
GLP-1R agonist: activates the human GLP-1 receptor; AID 624172; 0.007% of 380,000 active; HEK293 GLP-1R CRE-luciferase, luminescence, 4-6 h; cells express a hypersensitive GLP-1R form; Potency, µM (top dose mostly 45.6 µM), usual class: activators
Integrin act MD: activates integrin-mediated alleviation for muscular dystrophy; 0.064% of 350,000 active; alpha7betagal myoblasts, beta-gal FDG fluorescence, 48 h; Potency, µM (doses to about 38.3 µM), usual class: activators; also: nearly all actives have a fitted effect of over 60% in size
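alpha7betagal+/- myoblasts (passage 13, 250/well) treated 48 h at 37C with compounds at 1:260 dilution of DMSO stock. Lysed, then beta-galactosidase activity read as FDG fluorescence (ex 480/em 540) after 30 min, with pre-read for autofluorescence.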
Numbers stand for hits; 0 = inactive; ? = inconclusive; - = no result given; [ ] = another dose, or the depositor's remark. Calls follow the shape of the dose curve; as a rule, active = well fitted curve in the direction sought with a large enough effect; inconclusive = small, poorly fitted or top-dose-only effect, or another doubt; inactive = no such curve, though single readings can be large; an effect the other way counts as inactive or inconclusive.

SMILES | GLP1R cytotox | BRCA1 expr act | GLP-1R inv ag | GLP-1R agonist | Integrin act MD
Cc1cccc(NP(=O)(Oc2ccccc2)Oc2ccccc2)c1C | 0 | 0 | 10µM | 0 | 0
CNc1cc(Cl)c2nonc2c1[N+](=O)[O-] | 7.94µM | 0 | ? | 0 | 0
CN(C)CC(C(=O)Cc1ccccc1)c1ccccc1 (centres undefined) | ? | 0 | 5.01µM | 0 | 0
CSc1ccc(CN2CCC2(C)C(=O)Nc2cccc(NS(C)(=O)=O)c2)cc1 (centres undefined) | 0 | 0 | ? | 0 | -
CCOC(=O)C1(c2ccccc2)CCN(CCC(=O)Nc2cccc(Br)c2)CC1 | ? | 0 | 3.16µM | 0 | 0
CC(O)CN1CCN(CC(=O)[O-])CCN(CC(=O)[O-])CCN(CC(=O)[O-])CC1.[Gd+3] (centres undefined) | - | - | - | 0 | -
CC(C)=CCc1c(O)cc2c(c1O)C(=O)CC(c1ccc(O)cc1)O2 (centres undefined) | 0 | 0 | 12.6µM | 0 | 0
CCOc1cc(CNCCc2c[nH]c3ccccc23)cc(Cl)c1OC | ? | 0 | 11.2µM | 0 | 0
CC(C)C(=O)N1CCC(CN=Cc2c(O)n(C3CCCCC3)c(=O)n(C3CCCCC3)c2=O)CC1 | 0 | 0 | 2.82µM | 0 | 0
COc1ccc(C(=O)Nc2ccc3c(c2)N(C)C(=O)c2ccccc2S3)cc1OC | 0 | - | ? | - | -
CC(Cc1ccccc1)/[N+]([O-])=C\c1ccc(C(F)(F)F)cc1 (centres undefined) | 0 | 10µM | ? | 0 | 0
COc1ccc2nc(NC3=NCCN3)sc2c1 | 0[1.53 µM] | 1.26µM | 0 | 0 | 0
COC(=O)C1=C(c2ccc(-c3ccccc3)c(F)c2)C[C@@H]2CC[C@H]1N2C(=O)N1CCC(O)CC1 | 0 | 0 | 12.6µM | 0 | 0
N#CC1=C(N)NC(SCC(=O)c2ccccc2)=C(C#N)C12CCCC2 | 0 | 0 | 0 | 0 | 0
O=C(CN1c2ccccc2Sc2ccccc21)NNC(=O)Nc1ccc(Cl)cc1 | ? | 0 | 1.41µM | 0 | 0
O=C(CN1CCN(S(=O)(=O)c2cc(Br)ccc2Br)CC1)NCc1ccccc1Cl | 0 | 0 | ? | 0 | 0
COc1ccc(NC(=O)CCCn2c(=O)oc3ccccc32)cc1Cl | 0 | 7.08µM | 0 | 0 | 0
O=C(CN1CCCCC1)c1ccc(F)cc1 | 0 | 0 | 0 | 0 | 0
O=C(C1CC(c2ccc(F)cc2)=NO1)N1CCC2(CC1)OCCO2 (centres undefined) | 0 | 7.94µM | 0 | 0 | 0
Cc1cc(Nc2cccc(C(F)(F)F)c2)nc2ccc(NC(=O)c3cccnc3)cc12 | ? | - | 3.98µM | - | -
C[C@@H]([C@@H](O)c1ccccc1)N(C)C(=O)Cc1ccccc1 | 0 | 0 | 0 | 0 | 0
CC(C)c1ccc(C(=O)CC2(O)C(=O)N(CCc3ccccc3)c3ccc(Cl)cc32)cc1 (centres undefined) | ? | 0 | ? | 0 | -
Cc1ccc(C(=O)C2CN3CCC2CC3)cc1 (centres undefined) | 0 | 0 | 7.08µM | 0 | 0
Clc1ccc2c(N3CCNCC3)ccnc2c1 | 0 | 0 | 0 | 0 | 0
CCC(Oc1ccccc1OC)C(=O)Nc1ccc2c(c1)OCCO2 (centres undefined) | 0 | 0 | ? | 0 | 0
SMILES | GLP1R cytotox | BRCA1 expr act | GLP-1R inv ag | GLP-1R agonist | Integrin act MD
O=C(c1cc(-c2cccc(Cl)c2)on1)N1CCOCC1 | 0 | 10µM | 0 | 0 | 0
CC(C)OCCCNC(=O)c1c(N)n(Cc2cccs2)c2nc3ccccc3nc12 | 0 | 0 | 11.2µM | 0 | 0
Oc1ccc2c3c1OC1C(O)C=CC4[C@@H](C2)NCC[C@]314 (some centres undefined) | - | - | - | 0 | -
COc1cccc(-n2nc(C(=O)N3CCC4(CC3)OCCO4)c3ccccc3c2=O)c1 | 0 | 0 | 0 | 0 | 0
CCC1CC2CC3c4[nH]c5ccc(OC)cc5c4CCN(C2)C13 (centres undefined) | - | - | - | 0 | -
Cc1cc(C)c(C)c(S(=O)(=O)N2CCC(C(=O)N(C)Cc3nc4ccccc4c(=O)[nH]3)CC2)c1C | ? | 0 | ? | 0 | ?
C[C@H]1[C@@H]2Cc3ccc(O)cc3[C@]1(C)CCN2C | - | - | - | 0 | -
Cc1ccc(S(=O)(=O)N(CC(=O)NCCSc2ccc(Cl)cc2)c2ccccc2C)cc1 | 0 | - | 11.2µM | - | -
CNC(=O)c1cccn(Cc2cccc(C(F)(F)F)c2)c1=O | 0 | 0 | 0 | 0 | 0
CC(NCc1ccc([N+](=O)[O-])cc1)C1COc2ccccc2O1 (centres undefined) | 0 | 0 | ? | 0 | 0
CC(C)(C)c1ccc(C(=O)C2CCCN(C3CCC3)C2)cc1 (centres undefined) | 0 | 0 | 10µM | 0 | 0
c1cc2c(cc1C1CCCCC1)c1c3n2CCCNC3CCC1 (centres undefined) | ? | 0 | 3.98µM | 0 | 0
CCNC(C)Cc1ccc2c(c1)OCO2 (centres undefined) | - | - | - | 0 | -
CCCCCN1C(=O)c2cc(OC)ccc2[C@@]2(C(=O)OCC)Cc3cc(OC)ccc3[C@@H]12 | ? | 0 | 7.08µM | 0 | -
CN(C)CCN(CC1CCCN(Cc2ccccc2F)C1)C(=O)Cc1ccccc1F (centres undefined) | 0 | 0 | 10µM | 0 | 0
Cc1ccc(C)c(Cn2c(C(=O)O)c(C=O)c3ccccc32)c1 | 0 | 0 | 0 | 0 | 0
CCOC(=O)c1c(C=O)c2ccccc2n1Cc1ccccc1 | 0 | 0 | 10µM | 0 | 0
COC(=O)C1=C(c2ccc(-c3ccccc3)c(F)c2)C[C@@H]2CC[C@H]1N2C(=O)N1CCC(C)CC1 | 0 | 0 | ? | 0 | 0
COc1cc2nc(Nc3cccc(F)c3)nc(N)c2cc1OC | ? | 0 | 10µM | 0 | 0
COc1cccc(C2CC3C(=O)C=CC2N3Cc2ccccc2)c1 (centres undefined) | 0 | 0 | ? | 0 | 0
COc1cccc(C(=O)Oc2c(Sc3ccc(C)cc3)c(C)nn2C(C)(C)C)c1OC | ? | - | 3.16µM | - | -
CCOC(=O)C1(CCOc2ccccc2)CCN(Cc2cccc(O)c2)CC1 | 0 | 0 | ? | 0 | 0
COC(=O)C1=C(c2ccc(-c3ccccc3)c(F)c2)C[C@@H]2CC[C@H]1N2C(=O)N1CCCCC1 | 0 | 0 | 11.2µM | 0 | 0
C[C@H]1CNC(=O)c2c(C(=O)Nc3cccc(Cl)c3)ncn21 | 0 | 0 | 0 | 0 | 0
Clc1cccc(Cl)c1Cn1nnc(N2CCCC2)n1 | 0 | 11.2µM | ? | 0 | 0
OC(c1cccc(Cl)c1)(c1cccc(Cl)c1)C1CN2CCC1CC2 (centres undefined) | ? | 0 | 3.98µM | 0 | 0
